An excerpt weighted towards active compounds, which were near 0.34% of everything screened.
Vif-A3F inh: Vif-A3F binding inhibition; AID 602313; HeLa A3F-eYFP + Vif (tagged APOBEC3F with the HIV-1 protein that degrades it), YFP fluorescence increase; Potency, µM (series often up to 46.1 µM), without a hit: at the highest dose activity, negative = active; actives 0.2% (n = 390,000); further: % of control where 0% means no effect; nearly all actives have a fitted effect of over 65% in size
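HeLa cells stably expressing A3F-eYFP plus Vif, plated and incubated overnight at 37 deg C, then exposed to compounds overnight at 37 deg C. Blocked degradation read as raised yellow fluorescence (Ex 488/Em 500-530).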
Vif-APOBEC3G blk: blocks the Vif interaction with human APOBEC3G | Q9HC16 | Potency, µM (highest dose often 46.1 µM), for the others: at the highest dose activity, negative = active, most hits filed as inhibitors | AID 602310 | HeLa A3G-eYFP + Vif (tagged APOBEC3G with the HIV-1 protein that degrades it), YFP fluorescence, overnight | actives 0.076% (n = 410,000); further: on the % scale 0 is the no-effect control and ±100 the full control effect; nearly all actives have a fitted effect of over 60% in size
Target sequence (Q9HC16 whole entry, looked up): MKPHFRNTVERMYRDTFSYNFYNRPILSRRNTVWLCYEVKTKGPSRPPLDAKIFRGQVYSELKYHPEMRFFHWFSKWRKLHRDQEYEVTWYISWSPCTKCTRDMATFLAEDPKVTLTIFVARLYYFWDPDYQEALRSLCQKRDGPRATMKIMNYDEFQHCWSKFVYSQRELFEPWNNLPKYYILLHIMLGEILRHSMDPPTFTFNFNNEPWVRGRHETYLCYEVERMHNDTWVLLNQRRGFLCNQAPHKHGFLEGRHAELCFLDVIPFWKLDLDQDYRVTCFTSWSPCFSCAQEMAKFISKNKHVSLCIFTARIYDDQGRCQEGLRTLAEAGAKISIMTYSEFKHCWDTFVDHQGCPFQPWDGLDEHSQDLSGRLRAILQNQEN
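HeLa cells stably expressing Vif and C-terminally eYFP-tagged A3G, seeded overnight at 37 deg C, then exposed to compound by pintool overnight at 37 deg C. Rise in yellow fluorescence (Ex 488/Em 500-530, Acumen) marks blocked Vif-driven A3G degradation.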
Epigenetic reg: regulators of epigenetic silencing causing reporter derepression in mouse cells | actives 0.2% (n = 280,000) | AID 1865 | murine LDR cells, GFP reporter derepression, 30 h | Potency, µM (doses to about 53.9 µM), without a hit: top-dose GFP activation, hits mostly activators; further: % of control where 0% means no effect; nearly all actives have a fitted effect of over 60% in size
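Reporter derepression read as number of fluorescent GFP-positive objects, 20-120 um in size, counted by laser-scanning cytometer. Mouse LDR line with an epigenetically silenced CMV-GFP locus; compound incubation 30 h, 37 C.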
Starred values were filed as active, the others as inactive. The call rests on the fitted dose curve; in most records, active means well fitted curve in the direction sought with a large enough effect; inconclusive means small, poorly fitted or top-dose-only effect, or another doubt; inactive means no such curve, though single readings can be large; an effect the other way counts as inactive or inconclusive. Potency means the concentration at half of the fitted maximal effect.

Results for CCCCC/C=C\C/C=C\C/C=C\C/C=C\CCCC(=O)N(Cc1ccc(O)c(Cl)c1)Cc1ccc(O)c(Cl)c1 ?
Epigenetic reg: -4.6%

How did C[n+]1c2cc(N)ccc2cc2ccc(N)cc21 do in these assays?
Vif-A3F inh: -26.2%; Vif-APOBEC3G blk: 0.9%; Epigenetic reg: 0.794µM*

What do the screens show for `CCCCNC(=O)/C(C#N)=c1\s/c(=C\c2ccccc2OC(F)F)c(=O)n1CCCOC`?
Vif-A3F inh: 8.91µM*; Vif-APOBEC3G blk: inconclusive; Epigenetic reg: 0.0%

What do the screens show for `Cc1ccccc1-n1c(/C=C/c2c(C)[nH]c3ccccc23)nc2ccccc2c1=O`?
Vif-A3F inh: -6.8%; Vif-APOBEC3G blk: -14.7%; Epigenetic reg: inconclusive

How did CN1CCN(c2ccc(/C=C3\C(=O)NC(=S)N(c4cccc(Br)c4)C3=O)o2)CC1 do in these assays?
Vif-A3F inh: 25.1µM*; Vif-APOBEC3G blk: 22.4µM*; Epigenetic reg: 2.1%

What do the screens show for `Cc1ccccc1OCC(=O)Nc1ccccc1C(=O)OCc1cc(=O)n2nc(C3CC3)sc2n1`?
Vif-A3F inh: 3.1%; Vif-APOBEC3G blk: 0.8%; Epigenetic reg: inconclusive

How did Cc1ccc(/C=C2/C(=O)NC(=O)N(CCc3ccc(F)cc3)C2=O)s1 do in these assays?
Vif-A3F inh: 8.91µM*; Vif-APOBEC3G blk: 1.7%; Epigenetic reg: -1.0%

Results for CCC(=O)C1=C(c2cccc([N+](=O)[O-])c2)N(C(=O)CC)n2c(nnc2C2CCCCC2)S1 ?
Vif-A3F inh: inconclusive; Vif-APOBEC3G blk: -9.7%; Epigenetic reg: 0.0%

What do the screens show for `COCCCn1c(=O)/c(=C/c2ccccc2OC(F)F)s/c1=C(\C#N)C(=O)NCCOC`?
Vif-A3F inh: inconclusive; Vif-APOBEC3G blk: -8.0%

How did C[C@H]1O[C@@H](O[C@H]2[C@@H](O)C[C@@H](O[C@H]3[C@@H](O)C[C@H](O[C@H]4CC[C@@]5(C)[C@H](CC[C@@H]6[C@@H]5CC[C@]5(C)[C@@H](C7=CC(=O)OC7)CC[C@]65O)C4)O[C@@H]3C)O[C@@H]2C)C[C@H](O)[C@@H]1O do in these assays?
Vif-APOBEC3G blk: -8.3%

What do the screens show for `CCCCNC(=O)c1c(N)n(CCCOC)c2nc3ccccc3nc12`?
Vif-A3F inh: -1.8%; Vif-APOBEC3G blk: -5.6%; Epigenetic reg: 0.0%

Results for CNc1ccc2oc(C[C@@H]3OC4(CC[C@@H]3C)O[C@H]([C@@H](C)C(=O)c3ccc[nH]3)[C@H](C)C[C@H]4C)nc2c1C(=O)O (some centres not stated) ?
Epigenetic reg: 1.1%

What do the screens show for `COC(=O)[C@]1(C)CC[C@@]2(C)CC[C@@]3(C)C4=CC=C5C(=CC(=O)C(O)=C5C)[C@@]4(C)CC[C@@]3(C)C2C1` (some centres not stated)?
Epigenetic reg: 1.3%

How did CCCNC(=O)c1c(N)n(Cc2ccco2)c2nc3ccccc3nc12 do in these assays?
Vif-A3F inh: inconclusive; Vif-APOBEC3G blk: -22.3%; Epigenetic reg: 4.1%

How did CN1/C(=C\C=C2C(=O)NC(=O)NC2=O)C(C)(C)c2ccccc21 do in these assays?
Vif-A3F inh: 11.2µM*; Vif-APOBEC3G blk: inconclusive; Epigenetic reg: inconclusive

How did CN(C)c1ccc(/C=C/C=C2/C(=O)NC(=O)N(c3ccccc3)C2=O)cc1 do in these assays?
Vif-A3F inh: 7.94µM*; Vif-APOBEC3G blk: inconclusive; Epigenetic reg: 8.2%

What do the screens show for `CC(=O)Oc1c2c(c(CC=C(C)C)c3c1C(=O)C1=CC4CC5C(C)(C)OC(C/C=C(\C)C(=O)O)(C4=O)[C@]15O3)OC(C)(CCC=C(C)C)C=C2` (some centres not stated)?
Epigenetic reg: -1.3%

Results for C=CCN1CCc2cccc3c2C1Cc1ccc(O)c(O)c1-3 (configuration not stated) ?
Epigenetic reg: -0.1%

What do the screens show for `O=C(c1ccccc1)c1ccc2nc(N3CCN(c4ccc(F)cc4)CC3)c3nncn3c2c1`?
Vif-A3F inh: inconclusive; Vif-APOBEC3G blk: -4.9%; Epigenetic reg: 4.8%

Results for Nc1ccc2ccccc2c1 ?
Vif-A3F inh: -11.4%; Vif-APOBEC3G blk: -7.1%

Results for COCCCn1c(=O)/c(=C\c2ccccc2OC(F)F)s/c1=C(/C#N)C(=O)NCCOC ?
Vif-A3F inh: 25.1µM*; Vif-APOBEC3G blk: -8.3%; Epigenetic reg: inconclusive

What do the screens show for `CN1C(=O)/C(=C/c2ccc(N3CCCCCC3)o2)C(=O)NC1=S`?
Vif-A3F inh: inconclusive; Vif-APOBEC3G blk: inconclusive; Epigenetic reg: 16.3%

Results for CN(C)c1ccc(/C=C2\C(=O)NC(=O)N(Cc3ccc(F)cc3)C2=O)cc1 ?
Vif-A3F inh: -23.9%; Vif-APOBEC3G blk: -0.3%; Epigenetic reg: 0.2%

Results for O=C1NC(=O)N(c2ccccc2)C(=O)/C1=C/C=C/c1ccco1 ?
Vif-A3F inh: -17.7%; Vif-APOBEC3G blk: inconclusive; Epigenetic reg: 1.1%

How did Cc1ccc(C(C#N)=Cc2ccc3c(c2)OCO3)cc1 do in these assays?
Vif-A3F inh: -17.2%; Vif-APOBEC3G blk: inconclusive

Results for CCN(CC)c1ccc(/C=N/c2sc3c(c2C#N)C2CCN3CC2)c(O)c1 ?
Vif-A3F inh: -792.0%; Vif-APOBEC3G blk: inconclusive; Epigenetic reg: 2.82µM*

How did CCn1ccnc1CN1CCCC(C(=O)c2cc(F)ccc2OC)C1 (configuration not stated) do in these assays?
Vif-A3F inh: 1.3%; Vif-APOBEC3G blk: -0.7%; Epigenetic reg: 3.98µM*

Results for Cc1ccc(/C=C2\C(=O)NC(=O)N(CCc3ccc(F)cc3)C2=O)s1 ?
Vif-A3F inh: -14.2%; Vif-APOBEC3G blk: 1.6%; Epigenetic reg: 3.9%

Results for CC(=O)Nc1ccc(OC(=O)N2CCN(/[N+]([O-])=N/Oc3ccc([N+](=O)[O-])cc3[N+](=O)[O-])CC2)cc1 ?
Vif-APOBEC3G blk: -4.8%

What do the screens show for `Nc1c(C(=O)NCC2CCCO2)c2nc3ccccc3nc2n1Cc1ccco1` (configuration not stated)?
Vif-A3F inh: 5.5%; Vif-APOBEC3G blk: 1.9%; Epigenetic reg: 25.1µM*

How did Cc1ccccc1-n1c(/C=C/c2ccc(N(C)C)cc2)nc2ccccc2c1=O do in these assays?
Vif-A3F inh: inconclusive; Vif-APOBEC3G blk: 3.16µM*; Epigenetic reg: 10µM*

Results for CCC(C)N1C(=O)/C(=C\c2ccc(N3CCCCCC3)cc2)C(=O)NC1=S (configuration not stated) ?
Vif-A3F inh: 22.4µM*; Vif-APOBEC3G blk: -1.0%; Epigenetic reg: 0.0%

How did O=C1NC(=O)N(Cc2ccc(F)cc2)C(=O)/C1=C\c1ccoc1 do in these assays?
Vif-A3F inh: 25.1µM*; Vif-APOBEC3G blk: 2.1%; Epigenetic reg: 4.3%

Results for ClCCN(CCCl)c1ccc(C=Nc2ccc(/C=C/c3ccncc3)cc2)cc1 ?
Vif-APOBEC3G blk: -7.1%

What do the screens show for `O=C1C=CC(=O)C(Cl)=C1`?
Epigenetic reg: 3.1%

How did CN1/C(=C\C=Nc2ccccc2)C(C)(C)c2ccccc21 do in these assays?
Vif-A3F inh: -2.9%; Vif-APOBEC3G blk: -0.6%; Epigenetic reg: -5.5%

What do the screens show for `Cc1ccc(CNc2cc(C)nc3nc(-c4ccc(C)cc4)nn23)cc1`?
Vif-A3F inh: inconclusive; Vif-APOBEC3G blk: -12.6%; Epigenetic reg: inconclusive

Results for CCC(C)N1C(=O)/C(=C\c2cc3c4c(c2)CCCN4CCC3)C(=O)NC1=S (configuration not stated) ?
Vif-A3F inh: -28.0%; Vif-APOBEC3G blk: -8.9%; Epigenetic reg: 0.9%
